# High-throughput results: PubChem, National Center for Advancing Translational Sciences (NCATS)
# The list is not random: actives were taken first. Their share in the collection is about 9.4%.
# AMA1 RON2 block: qHTS for Inhibitors of AMA1-RON; Towards Development of Antimalarial Drug Lead: Primary Screen; AlphaScreen AMA1-biotinylated RON2 peptide binding; 360,000 compounds, 0.2% hits; Plasmodium falciparum AMA1 (3D7) - RON2 peptide interaction; Potency, µM (series often up to 58.2 µM), without a hit: top-dose activity change, negative = inhibition, actives largely listed as inhibitors;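 further: 0% = vehicle wells and -100% = peptide control; nearly all actives have a fitted effect of over 45% in size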
#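 AMA1 (3D7) with his tag at 25 nM final met compounds first, then biotinylated RON2 peptide at 25 nM; detection used donor plus acceptor beads, 10 µg/mL apiece, read by AlphaScreen after 30 min at room temperature.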
# SARS PLP yeast: qHTS of Yeast-based Assay for SARS-CoV PLP. S. cerevisiae expressing SARS-CoV PLpro, growth rescue. Potency, µM (top dose mostly 32.9 µM), for inactives: top-dose activity, positive = growth rescue, actives largely listed as activators. 330,000 compounds, 0.19% hits. AID 485353, 2010; calls by dose curve; further: 0% is about no effect; nearly all actives have a fitted effect of over 55% in size
# Pf growth 48h: Primary qHTS for delayed death inhibitors of the malarial parasite plastid, 48 hour incubation. 310,000 compounds, 5.9% hits. AID 504832, 2011. Potency, µM (series often up to 28.7 µM), inactives show at the highest dose activity change, negative = inhibition, most hits filed as inhibitors. P. falciparum luciferase growth in erythrocytes, 48 h; further: on the % scale 0 is the no-effect control and ±100 the full control effect
#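 Growth was read as firefly luciferase luminescence after a 48 h, 37 C, 5% CO2 exposure of compounds to reporter-bearing P. falciparum cultures (0.1% parasitemia, 2% hematocrit final) in Albumax-supplemented RPMI 1640.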
# Pf growth 96h: Primary qHTS for delayed death inhibitors of the malarial parasite plastid, 96 hour incubation; P. falciparum luciferase reporter growth, 96 h; Potency, µM (doses to about 28.7 µM), for the others: top-dose activity change, negative = inhibition, actives largely listed as inhibitors; 320,000 compounds, 6.9% hits; AID 504834, 2011; further: on the % scale 0 is the no-effect control and ±100 the full control effect
#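 Infected RBCs, 2% Hct / 0.05% parasitemia final; luciferase-reporter P. falciparum; cpd 96 h, 37 C, 5% CO2; luciferase detection reagent; luminescence.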
# * = called active by the depositor; ? = inconclusive; . = no result shown; [ ] = remark or other dose. Unless noted, the call rests on the fitted dose curve; in most records, active means well fitted curve in the direction sought with a large enough effect; inconclusive means small, poorly fitted or top-dose-only effect, or another doubt; inactive means no such curve, though single readings can be large; an effect the other way counts as inactive or inconclusive. Potency means the concentration at half of the fitted maximal effect.
SMILES,AMA1 RON2 block,SARS PLP yeast,Pf growth 48h,Pf growth 96h
CC(=O)N(Cc1cc2cc(C)ccc2[nH]c1=O)c1cccc(C)c1C,10%,3%,0%,9.3µM*
O=C(COC(=O)/C=C/c1ccccc1[N+](=O)[O-])NCc1ccco1,?,-1%,.,.
COc1ccc(S(=O)(=O)NCCc2cn3nc(C)c(C)nc3n2)cc1,19%,6%,0%,19%
COc1cc(OC)c(OC)cc1CN1CCCC(C(=O)c2ccccc2SC)C1 (centres undefined),-19%,1%,-7%,3.7µM*
CCN(Cc1ccccc1)C(=O)Cn1cnc2c1c(=O)n(C)c(=O)n2C,-23%,2%,13%,-7%
CCOc1ccc(NC(=O)c2sc3nc(N4CCOCC4)c4c(c3c2N)CCCC4)cc1,11%,-1%,?,13µM*
COC(=O)CCCCCCCCCCN1CCCCC1,-5%,-40%,-5%,8%
O=C(/C=C/Nc1ccccc1Oc1ccccc1)c1ccco1,-25%,13%,10µM*,?
CC(=O)Nc1ccc(S(=O)(=O)NC2=C(N3CCN(c4ccc(F)cc4)CC3)C(=O)c3ccccc3C2=O)cc1,?,3%,0.74µM*,.
O=C1CC(c2ccco2)CC2=C1C(c1ccccc1)n1nc(C(F)(F)F)nc1N2 (centres undefined),-1%,4%,9.3µM*,.
Cc1ccccc1-c1nc(CN2CCC(C(=O)NCCCN3CCOCC3)CC2)c(C)o1,-11%,8%,?,0%
CCCCC(=O)NC(=S)Nc1cccc(Cl)c1N1CCCCC1,-3%,6%,?,?
CCOc1cc2[nH]c(=S)n(CCN3CCCCC3CC)c(=O)c2cc1OCC (centres undefined),107%,3%,.,?
CC1Cc2cc(S(=O)(=O)N3CCC(C(=O)N(C)Cc4ccco4)CC3)ccc2N1C(=O)C1CCC1 (centres undefined),0%,-5%,12µM*,?
CC(C)N1CCc2c(sc(NC(=O)c3ccc(S(=O)(=O)N4CCOCC4)cc3)c2C(N)=O)C1,2%,19%,?,4.1µM*
O=C(Cc1ccc(S(=O)(=O)N2CCOCC2)s1)N1CCN(c2cccc(C(F)(F)F)c2)CC1,0%,5%,?,10µM*
COc1cc(OC)c(C(=O)Nc2ccc(S(=O)(=O)N3CCCCC3)cc2)cc1OC,-13%,-9%,?,15µM*
O=C(O)Cn1cc(C(=O)C(F)(F)F)c2ccccc21,12%,3%,-8%,3%
Cc1ccc(CN2CCN(/N=C/c3ccccc3)CC2)cc1,-26%,1%,1%,2%
NC(=S)NN=C1c2cc(OCCN3CCOCC3)ccc2-c2ccc(OCCN3CCOCC3)cc21,-11%,0%,3.3µM*,78%
CCCCNC(=S)N/N=C/c1cc(C)ccc1C,-7%,?,?,?
CCN(CC)c1ccc(C(=O)OCC(=O)Nc2ccccc2-c2ccccc2)cc1,4%,4%,?,10µM*
COc1ccc(C(CNC(=O)c2ccc(OCc3c(C)noc3C)cc2)N2CCCC2)cc1 (centres undefined),5%,-6%,4.7µM*,3.7µM*
CCOc1ccc(NS(=O)(=O)c2ccc3[nH]cc(C(=O)NCC4CCCO4)c(=O)c3c2)cc1 (centres undefined),0%,2%,111%,0.029µM*
FC(F)(F)c1cnc(N2CCN(C(=S)NCc3ccccc3)CC2)c(Cl)c1,?,-2%,12%,25%
SMILES,AMA1 RON2 block,SARS PLP yeast,Pf growth 48h,Pf growth 96h
CC(C)(C)c1ccc(OC(=O)c2ccccc2)cc1,40%,1%,62%,19%
CC1CN(C2=NC(=O)/C(=C3/C(=O)N(Cc4ccc(F)cc4)c4ccccc43)S2)CC(C)O1 (centres undefined),-18%,1%,?,5.9µM*
Cc1cc(NC(=O)CSc2ccc3nnc(-c4cccc(F)c4)n3n2)no1,-1%,2%,1.9µM*,?
COc1ccc(-c2nc(-c3cccs3)c(-c3cccs3)[nH]2)cc1O,-16%,-10%,-20%,?
O=C(NCC1CCCO1)c1cccc(Oc2c(Cl)cccc2[N+](=O)[O-])c1 (centres undefined),-3%,11%,?,-21%
CCOC(=O)CSc1nc2sc3c(c2c(=O)n1-c1ccccc1)CCN(C)C3,-14%,0%,4.7µM*,-26%
Cc1ccc(NC(=O)C(NC2CCCc3ccccc32)c2ccccc2)cc1Cl (centres undefined),-22%,-36%,?,?
COc1ccc(-c2nc3ccccc3n2Cc2ccc(C)cc2)cc1,-1%,.,?,?
O=[N+]([O-])c1cccc(/C=N/Nc2nccnc2Cl)c1,-17%,-9%,169%,86%
COC1CCCCC1Nc1ccc(C)c(C)c1 (centres undefined),?,18%,-6%,2.1µM*
Cc1cccc(S(=O)(=O)N2CCCc3ccccc32)c1,16%,-7%,-45%,0%
COC(=O)c1c(C)oc2ccc(N(C(=O)c3ccncc3)S(=O)(=O)c3ccc(C)cc3)cc12,-3%,-12%,7%,.
COc1c(Cl)cc(C(=O)Nc2ccccc2C(=O)O)cc1Cl,-13%,-8%,6%,?
NS(=O)(=O)c1ccc(S(=O)(=O)N(CCc2ccccc2)Cc2ccccn2)cc1,2%,3.5µM*,-12%,?
CCN(CC)S(=O)(=O)c1ccc(/C=C/C(=O)Nc2ccc(F)cc2F)cc1,1%,18%,?,6.6µM*
Cc1ccc(C)n1-c1cc([N+](=O)[O-])ccc1-n1ccnc1,0%,-1%,12µM*,?
Cc1nnsc1C(=O)N1CCCC(C)(C(=O)NS(=O)(=O)C2CC2)C1 (centres undefined),-18%,.,.,.
CCOC(=O)c1[nH]c2ccccc2c1NC(=O)C1CCCCC1,-3%,3%,-18%,29%
O=C(CCCSc1ccccc1)Nc1ccc(Cl)c(S(=O)(=O)N2CCOCC2)c1,6%,-3%,13µM*,10µM*
O=C(Nc1nccs1)c1cccc(S(=O)(=O)N2CCCCC2)c1,32%,-2%,-3%,15µM*
CCOc1ccccc1OCCN1CCC(Cc2ccccc2)CC1,-5%,15%,?,?
COc1ccc(OC)c(CN2CCN(C(=O)CNC(=O)c3ccc(C(C)(C)C)cc3)CC2)c1,-13%,7%,?,12µM*
Cc1ccc2c(ccc(=S)n2C)c1,?,4%,42%,?
CC1Sc2ccc(S(=O)(=O)N3CCC(C(=O)N(C)Cc4ccccc4)CC3)cc2NC1=O (centres undefined),-2%,-3%,9.3µM*,5.9µM*
Cc1ccc(NC(=S)NC(=O)C2CC2)cc1Cl,18%,?,-26%,9.3µM*
CCOc1ccc(NC(=O)Cn2nnc(-c3ccccc3F)n2)cc1,0%,22%,-2%,7%
O=C(NN=Cc1c(O)ccc2ccccc12)c1ccncc1,-5%,.,.,.
